Legend:
Assay in all cases: DAPPL (digital affinity profiling via proximity ligation, sequencing); 10 mM Tris-HCl pH 7.5, 50 mM NaCl, 1 mM DTT, 4% glycerol, room temperature, 30 min; GST-TFs on glutathione beads, 16-mer random dsDNA library, 0.1% formaldehyde crosslink after washing; high values mean tight binding
Conditions in all cases: protein: recombinant; tags: N-terminal GST; dsDNA, one strand shown
ERF = biological target: T1, ERF (Homo sapiens, UniProt P50548 1-548)
T1 sequence: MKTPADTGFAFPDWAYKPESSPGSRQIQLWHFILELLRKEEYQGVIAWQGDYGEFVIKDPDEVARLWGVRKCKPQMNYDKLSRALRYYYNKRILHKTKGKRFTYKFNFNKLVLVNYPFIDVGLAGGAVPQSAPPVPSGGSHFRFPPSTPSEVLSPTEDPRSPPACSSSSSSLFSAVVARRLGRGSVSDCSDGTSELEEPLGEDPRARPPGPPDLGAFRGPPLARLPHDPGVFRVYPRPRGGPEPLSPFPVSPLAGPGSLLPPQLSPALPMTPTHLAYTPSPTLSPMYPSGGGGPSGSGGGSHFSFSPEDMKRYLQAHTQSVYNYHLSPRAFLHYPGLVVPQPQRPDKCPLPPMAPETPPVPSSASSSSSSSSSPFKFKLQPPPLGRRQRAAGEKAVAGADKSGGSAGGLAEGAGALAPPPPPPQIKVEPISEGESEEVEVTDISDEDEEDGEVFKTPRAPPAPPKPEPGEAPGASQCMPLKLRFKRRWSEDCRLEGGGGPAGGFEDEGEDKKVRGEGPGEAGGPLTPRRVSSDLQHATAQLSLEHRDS
Method in brief: (§1)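 Each value of binding signal is a hexamer's read frequency for a factor divided by the same hexamer's frequency in the tag-only sample. Barcoded, bead-captured GST fusions of human transcription factors made in yeast were pooled with that sample and incubated with 200 nmole of a random double-stranded 16-mer DNA library in Tris/NaCl/DTT/glycerol buffer at room temperature for 30 min. Washing, 0.1% formaldehyde crosslinking, proximity ligation, PCR and Illumina NextSeq500 sequencing followed.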

ETV3L = biological target: T2, ETV3L (Homo sapiens, UniProt Q6ZN32 1-361)
T2 sequence: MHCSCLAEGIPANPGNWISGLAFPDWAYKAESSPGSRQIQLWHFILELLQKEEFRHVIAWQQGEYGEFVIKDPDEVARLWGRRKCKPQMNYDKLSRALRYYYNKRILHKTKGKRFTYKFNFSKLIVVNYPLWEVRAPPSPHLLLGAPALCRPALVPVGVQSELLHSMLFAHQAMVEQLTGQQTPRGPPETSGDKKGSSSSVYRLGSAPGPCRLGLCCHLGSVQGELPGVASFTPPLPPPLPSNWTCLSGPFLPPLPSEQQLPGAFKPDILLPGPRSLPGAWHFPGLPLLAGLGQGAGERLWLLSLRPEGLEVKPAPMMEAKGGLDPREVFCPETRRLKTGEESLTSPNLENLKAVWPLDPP
Method in brief: as §1

ETS2 = biological target: T3, ETS2 (Homo sapiens, UniProt P15036 1-469)
T3 sequence: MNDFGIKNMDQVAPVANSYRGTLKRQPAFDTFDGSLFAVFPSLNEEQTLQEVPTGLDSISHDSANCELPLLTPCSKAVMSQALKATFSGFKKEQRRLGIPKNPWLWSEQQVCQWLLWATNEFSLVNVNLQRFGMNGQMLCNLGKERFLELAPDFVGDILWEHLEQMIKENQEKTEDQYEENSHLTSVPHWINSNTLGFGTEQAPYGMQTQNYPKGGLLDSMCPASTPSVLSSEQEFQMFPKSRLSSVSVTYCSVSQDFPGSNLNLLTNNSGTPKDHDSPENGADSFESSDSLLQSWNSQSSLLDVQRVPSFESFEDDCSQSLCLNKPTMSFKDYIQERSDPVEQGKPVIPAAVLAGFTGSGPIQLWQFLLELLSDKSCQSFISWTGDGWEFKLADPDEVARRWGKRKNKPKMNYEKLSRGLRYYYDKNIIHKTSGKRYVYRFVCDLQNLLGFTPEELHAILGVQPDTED
Method in brief: as §1

SPDEF = biological target: T4, SPDEF (Homo sapiens, UniProt O95238 1-335)
T4 sequence: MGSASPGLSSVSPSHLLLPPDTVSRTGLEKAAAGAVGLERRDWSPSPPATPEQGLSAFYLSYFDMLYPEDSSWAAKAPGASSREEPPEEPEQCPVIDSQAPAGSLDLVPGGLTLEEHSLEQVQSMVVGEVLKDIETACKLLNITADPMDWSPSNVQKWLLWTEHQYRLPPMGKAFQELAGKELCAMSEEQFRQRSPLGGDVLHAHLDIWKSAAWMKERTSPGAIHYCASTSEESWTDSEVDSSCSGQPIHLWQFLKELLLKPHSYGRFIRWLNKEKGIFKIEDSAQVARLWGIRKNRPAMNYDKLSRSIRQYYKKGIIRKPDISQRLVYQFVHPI
Method in brief: as §1

ETV7 = biological target: T5, ETV7 (Homo sapiens, UniProt Q9Y603 1-341)
T5 sequence: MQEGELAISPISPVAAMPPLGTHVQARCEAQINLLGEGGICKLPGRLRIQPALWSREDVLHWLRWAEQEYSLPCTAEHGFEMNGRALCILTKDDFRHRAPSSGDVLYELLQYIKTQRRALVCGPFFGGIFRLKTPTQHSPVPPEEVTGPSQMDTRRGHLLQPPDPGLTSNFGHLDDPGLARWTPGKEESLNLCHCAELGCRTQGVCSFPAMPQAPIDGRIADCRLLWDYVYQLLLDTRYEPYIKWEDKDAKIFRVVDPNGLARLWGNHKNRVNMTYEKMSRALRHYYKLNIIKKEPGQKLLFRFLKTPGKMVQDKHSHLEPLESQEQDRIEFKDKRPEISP
Method in brief: as §1

ELF5 = biological target: T6, ELF5 (Homo sapiens, UniProt Q9UKW6-2 1-255)
T6 sequence: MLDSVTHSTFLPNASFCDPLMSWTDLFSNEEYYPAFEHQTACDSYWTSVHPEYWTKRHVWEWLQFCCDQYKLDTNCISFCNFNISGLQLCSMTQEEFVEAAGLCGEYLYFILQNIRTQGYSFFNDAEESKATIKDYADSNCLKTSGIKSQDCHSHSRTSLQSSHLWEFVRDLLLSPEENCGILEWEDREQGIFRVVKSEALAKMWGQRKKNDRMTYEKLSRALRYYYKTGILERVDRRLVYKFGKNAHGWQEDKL
Method in brief: as §1

ETV3 = biological target: T7, ETV3 (Homo sapiens, UniProt P41162-2 1-143)
T7 sequence: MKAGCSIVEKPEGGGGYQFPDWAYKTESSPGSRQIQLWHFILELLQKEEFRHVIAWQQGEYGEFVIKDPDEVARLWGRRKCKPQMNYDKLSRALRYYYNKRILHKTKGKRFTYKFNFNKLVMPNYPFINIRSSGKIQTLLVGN
Method in brief: as §1

ETV6 = ETV6 (Homo sapiens, UniProt P41212 1-452)
ETV6, sequence (P41212 whole entry): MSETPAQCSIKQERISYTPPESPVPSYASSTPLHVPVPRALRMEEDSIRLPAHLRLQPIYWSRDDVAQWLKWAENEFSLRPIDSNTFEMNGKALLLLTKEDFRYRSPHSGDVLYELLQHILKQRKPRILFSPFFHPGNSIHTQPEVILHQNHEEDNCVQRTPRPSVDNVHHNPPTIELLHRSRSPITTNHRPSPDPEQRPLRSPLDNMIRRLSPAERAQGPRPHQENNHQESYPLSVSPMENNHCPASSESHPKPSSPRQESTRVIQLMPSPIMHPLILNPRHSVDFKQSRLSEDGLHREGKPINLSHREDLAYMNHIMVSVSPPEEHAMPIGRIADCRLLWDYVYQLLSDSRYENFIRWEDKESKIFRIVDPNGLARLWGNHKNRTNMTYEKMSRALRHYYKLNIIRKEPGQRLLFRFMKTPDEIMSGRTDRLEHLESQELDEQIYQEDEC
Method in brief: as §1

Sequence	binding signal (ERF)	binding signal (ETV3L)	binding signal (ETS2)	binding signal (SPDEF)	binding signal (ETV7)	binding signal (ELF5)	binding signal (ETV3)	binding signal (ETV6)
TACGGC	1.32 fold enrichment (6-mer frequency, TF over GST control)	1.26 fold enrichment (6-mer frequency, TF over GST control)	1.22 fold enrichment (6-mer frequency, TF over GST control)	1.18 fold enrichment (6-mer frequency, TF over GST control)	1.13 fold enrichment (6-mer frequency, TF over GST control)	1.2 fold enrichment (6-mer frequency, TF over GST control)	1.21 fold enrichment (6-mer frequency, TF over GST control)	1.2 fold enrichment (6-mer frequency, TF over GST control)
AAATAG	1.11 fold enrichment (6-mer frequency, TF over GST control)	1.15 fold enrichment (6-mer frequency, TF over GST control)	1.12 fold enrichment (6-mer frequency, TF over GST control)	1 fold enrichment (6-mer frequency, TF over GST control)	1.23 fold enrichment (6-mer frequency, TF over GST control)	1.14 fold enrichment (6-mer frequency, TF over GST control)	1.21 fold enrichment (6-mer frequency, TF over GST control)	1.18 fold enrichment (6-mer frequency, TF over GST control)
GACCTC	1.52 fold enrichment (6-mer frequency, TF over GST control)	1.51 fold enrichment (6-mer frequency, TF over GST control)	1.38 fold enrichment (6-mer frequency, TF over GST control)	1.29 fold enrichment (6-mer frequency, TF over GST control)	1.33 fold enrichment (6-mer frequency, TF over GST control)	1.32 fold enrichment (6-mer frequency, TF over GST control)	1.28 fold enrichment (6-mer frequency, TF over GST control)	1.42 fold enrichment (6-mer frequency, TF over GST control)
CCGCCC	1.21 fold enrichment (6-mer frequency, TF over GST control)	1.36 fold enrichment (6-mer frequency, TF over GST control)	1.29 fold enrichment (6-mer frequency, TF over GST control)	1.27 fold enrichment (6-mer frequency, TF over GST control)	1.19 fold enrichment (6-mer frequency, TF over GST control)	1.38 fold enrichment (6-mer frequency, TF over GST control)	1.36 fold enrichment (6-mer frequency, TF over GST control)	1.39 fold enrichment (6-mer frequency, TF over GST control)
AAACGG	1.17 fold enrichment (6-mer frequency, TF over GST control)	1.23 fold enrichment (6-mer frequency, TF over GST control)	1.26 fold enrichment (6-mer frequency, TF over GST control)	1.25 fold enrichment (6-mer frequency, TF over GST control)	1.16 fold enrichment (6-mer frequency, TF over GST control)	1.25 fold enrichment (6-mer frequency, TF over GST control)	1.26 fold enrichment (6-mer frequency, TF over GST control)	1.28 fold enrichment (6-mer frequency, TF over GST control)
CCTTGT	1.29 fold enrichment (6-mer frequency, TF over GST control)	1.05 fold enrichment (6-mer frequency, TF over GST control)	1.26 fold enrichment (6-mer frequency, TF over GST control)	1.37 fold enrichment (6-mer frequency, TF over GST control)	1.19 fold enrichment (6-mer frequency, TF over GST control)	1.52 fold enrichment (6-mer frequency, TF over GST control)	1.31 fold enrichment (6-mer frequency, TF over GST control)	1.06 fold enrichment (6-mer frequency, TF over GST control)
CACTCA	1.2 fold enrichment (6-mer frequency, TF over GST control)	1.11 fold enrichment (6-mer frequency, TF over GST control)	1.16 fold enrichment (6-mer frequency, TF over GST control)	1.14 fold enrichment (6-mer frequency, TF over GST control)	1.21 fold enrichment (6-mer frequency, TF over GST control)	1.12 fold enrichment (6-mer frequency, TF over GST control)	1.09 fold enrichment (6-mer frequency, TF over GST control)	1.14 fold enrichment (6-mer frequency, TF over GST control)
CTTGCA	1.39 fold enrichment (6-mer frequency, TF over GST control)	1.53 fold enrichment (6-mer frequency, TF over GST control)	1.33 fold enrichment (6-mer frequency, TF over GST control)	1.49 fold enrichment (6-mer frequency, TF over GST control)	1.28 fold enrichment (6-mer frequency, TF over GST control)	1.36 fold enrichment (6-mer frequency, TF over GST control)	1.45 fold enrichment (6-mer frequency, TF over GST control)	1.3 fold enrichment (6-mer frequency, TF over GST control)
ATTCCA	1.14 fold enrichment (6-mer frequency, TF over GST control)	1.31 fold enrichment (6-mer frequency, TF over GST control)	1.15 fold enrichment (6-mer frequency, TF over GST control)	1.11 fold enrichment (6-mer frequency, TF over GST control)	1.1 fold enrichment (6-mer frequency, TF over GST control)	1.15 fold enrichment (6-mer frequency, TF over GST control)	1.15 fold enrichment (6-mer frequency, TF over GST control)	1.19 fold enrichment (6-mer frequency, TF over GST control)

Reference: article PMC7862700, “An all-to-all approach to the identification of sequence-specific readers for epigenetic DNA modifications on cytosine”
